A number with no mark means an inactive call. Active and inactive are the calls of the source. The call rests on the fitted dose curve; in most records, active means well fitted curve in the direction sought with a large enough effect in the repeat runs; inconclusive means weak or mixed curves; inactive means flat fitted curve, though single readings scatter.
Experiment: qHTS assay to test for compound auto fluorescence at 590 nm (red) in HEK293 cell free culture (AID 720683)
Settings: cell-free medium autofluorescence, Ex540/Em590 red; series mostly up to 91.3 µM
Method in brief: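 Red-channel autofluorescence of compounds in culture medium (DMEM, 10% FBS), no cells, measured at 540/590 nm. Rose Bengal sodium is the reference fluorophore for equivalence.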
On the % scale 0 is the no-effect control and ±100 the full control effect.

Structure (SMILES) | outcome | fluorescence, % of fluorescent control
CNC(=O)Nc1ccc(Cl)c(Cl)c1 | inactive | –
O=C(O)c1cc(C(=O)O)cc(C(=O)O)c1 | inactive | –
CCC(C(=O)NC(=O)NC(C)=O)c1ccccc1 (configuration not stated) | inactive | –
CCCCS(=O)(=O)N[C@@H](Cc1ccc(OCCCCC2CCNCC2)cc1)C(=O)O | inactive | –
CCC(C)(CN(C)C)OC(=O)c1ccccc1 (configuration not stated) | – | -0.827% [at 18.6 µM]
OCCCCCO | inactive | –
Nc1ccn([C@@H]2O[C@H](CO)[C@@H](O)[C@@H]2O)c(=O)n1 | inactive | –
CC[N+](CC)(CC(=O)Nc1c(C)cccc1C)Cc1ccccc1 (tested in a mixture with another compound) | inactive | –

Experiment: qHTS assay to test for compound auto fluorescence at 590 nm (red) in HepG2 cell free culture (AID 720684)
Settings: cell-free medium autofluorescence, red 540/590 nm; series mostly up to 91.3 µM
Method in brief: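 No cells present: MEM + 10% FBS only. Compound pinned in, red label read (540/590 nm). Activity = fluorescence equivalent to Rose Bengal sodium.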

Structure (SMILES) | outcome | fluorescence, % of Rose Bengal
Nc1ccn([C@@H]2O[C@H](CO)[C@@H](O)C2(F)F)c(=O)n1 | inactive | –
C=COC(=O)C(C)(CC)CCC(C)C (configuration not stated) | inactive | –
Cc1ccc(C(=O)c2ccc(CC(=O)O)n2C)cc1 | – | 0.0726% [at 18.6 µM]
CN(C)CCN(C)CCN(C)C | inactive | –
CN(C)[C@@H]1C(=O)C(C(=O)NCN2CCCC2)=C(O)[C@@]2(O)C(=O)C3=C(O)c4c(O)cccc4[C@@](C)(O)C3C[C@@H]12 (some centres not stated) | inactive | –
CC(C)CC(C)(N)C#N (configuration not stated) | inactive | –
C=C(C)C(=O)OCCOCCOCCOCCOC(=O)C(=C)C | inactive | –
CO[C@@]1(NC(=O)C(C(=O)O)c2ccc(O)cc2)C(=O)N2C(C(=O)O)=C(CSc3nnnn3C)CO[C@@H]21 (some centres not stated) | – | -0.105% [at 18.6 µM]
COc1cc(C(=O)NCc2ccc(OCCN(C)C)cc2)cc(OC)c1OC | – | -0.58% [at 18.6 µM]
